We go through four compounds from the supplement of paper PMC9477273.

In this assay the test system is DRIVER-selected RNA biosensor (aptazyme) pool. The experiment in a line: maximum fold change of ribozyme cleavage across biosensor pool versus no-compound control; higher = stronger biosensor response (ligand inhibits cleavage). The following applies: 10 µM. As for the experimental part: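 CleaveSeq: a pool of resynthesized hammerhead-ribozyme RNA biosensors (sTRSV scaffold with randomized loops, 1,730 sequences) was T7-transcribed at 37 °C for 15-30 min with a single compound at 10 µM. Cleaved and uncleaved products were counted by NGS, and fold change of cleavage was computed against the DMSO-only condition. The value is the maximum fold change of cleavage over all biosensors in the pool. About 255 compounds were tested individually.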
Take `CN1CCN(Cc2csc3c2CCCC3)CC1`: the maximum fold change stood at 3.66. Turning to `O=C(Cn1cnc2sc3c(c2c1=O)CCCC3)NCCCC(=O)N1CCC2(CC1)OCCO2`, the maximum fold change stood at 2.67.

Compound `O=Cc1cn(Cc2ccc(F)cc2Cl)c2ccccc12` had a maximum fold change of 3. To `Cc1ccc(CNC(=O)CN2CC(c3ccccc3)CC2=O)cc1` (centres undefined) belongs 3.05.
